Screening results: PubChem BioAssay, The Scripps Research Institute Molecular Screening Center
DAX1 inh-1: DAX1 (NR0B1) inhibitors on StAR promoter, primary screen, cell-based, luminescence, SF-1 (NR5A1), full-length DAX-1 | HEK293T StAR-luciferase reporter, SF-1/DAX-1 repression relief | inhibition, % at 6.8 µM | 370,000 tested, 1.1% active | AID 652010, 2013;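 active = inhibition above the mean over all tested compounds plus 3 SD, cut at about 3.6% in these data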;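 also: higher inhibition means more luminescence from relief of DAX-1 repression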
hcDAF12 agonist: H. contortus DAF-12 nuclear receptor activators, primary screen, cell-based, luminescence, HEK293, lit1-tk-luc reporter. HEK293 hcDAF-12 lit1-tk-luc reporter; 0% DMSO, 100% Δ7-dafachronic acid. activation, % at 6.8 µM. 370,000 tested, 1.4% active;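 active = activation above the mean of all tested compounds plus 3 SD, cut at about 5.5% in these data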
ssDAF12 agonist: S. stercoralis DAF-12 nuclear receptor activators, primary screen, cell-based, luminescence, HEK293, GRIP1 co-expression, lit1-tk-luc | Nuclear hormone receptor DAF-12 (Strongyloides stercoralis) | HEK293 ssDAF-12/GRIP1 lit1-tk-luc reporter; % of 3 µM dafachronic acid response | activation, % at 6.8 µM | 370,000 tested, 1% active | AID 652126, 2013;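 active = activation above the mean over all tested compounds plus 3 SD, cut at about 0.9% in these data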
AHR act: AHR activators, primary screen, cell-based, luminescence, luciferase reporter, human; AID 2796, 2010; Aryl hydrocarbon receptor (Homo sapiens), P35869; AHR-responsive luciferase reporter cells; 320,000 tested, 2.5% active; activation, % at 5 µM; in the data active = activation above about 47%
hgDAF12 agonist: H. glycines DAF-12 receptor agonists, primary screen, cell-based, luminescence, HEK293, GAL4 fusion, UAS-luciferase; Nuclear hormone receptor DAF-12 (Heterodera glycines), GAL4 fusion; HEK293 GAL4-hgDAF12 UAS-luciferase reporter, agonist luminescence; normalized to butyrate control; activation, % at 6.8 µM; 370,000 tested, 1.8% active;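 active = activation above a cutoff set at the mean of all screened compounds plus 3 SD, cut at about 10% in these data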
DAX1 inh-2: DAX1 (NR0B1) inhibitors, primary screen, cell-based, HEK293, Gal4-DAX1, luciferase luminescence. Nuclear receptor subfamily 0 group B member 1 (Homo sapiens), P51843. HEK293 Gal4-DAX1 luciferase reporter. inhibition, % at 6.75 µM. 340,000 tested, 0.99% active. AID 504766, 2011;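 active = inhibition above the mean over all tested compounds plus 3 SD, cut at about 4.2% in these data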;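 also: inhibition shows as a rise in luminescence from relieved DAX1 repression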
AHR act confirm: AHR activators, confirmation, cell-based, luminescence, luciferase reporter, human; shares compounds with AHR act; human cells, AHR-responsive luciferase reporter; activation, % at 9 µM; 2,300 tested, 87% active; in the data active = activation above about 49%;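 also: HepG2 hepatoma cells carrying a DRE-driven firefly luciferase reporter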
PXR counter: human PXR activators, counter-screen for AHR activator project, cell-based, luciferase luminescence | activation, % at 11.6 µM | AID 434939, 2010 | 2,300 tested, 88% active | cell-based PXR reporter | shares compounds with AHR act; in the data active = activation above about 11%;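 also: human hepatoma DPX-2 cells expressing full-length human PXR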
Target sequence (O75469 whole entry, looked up): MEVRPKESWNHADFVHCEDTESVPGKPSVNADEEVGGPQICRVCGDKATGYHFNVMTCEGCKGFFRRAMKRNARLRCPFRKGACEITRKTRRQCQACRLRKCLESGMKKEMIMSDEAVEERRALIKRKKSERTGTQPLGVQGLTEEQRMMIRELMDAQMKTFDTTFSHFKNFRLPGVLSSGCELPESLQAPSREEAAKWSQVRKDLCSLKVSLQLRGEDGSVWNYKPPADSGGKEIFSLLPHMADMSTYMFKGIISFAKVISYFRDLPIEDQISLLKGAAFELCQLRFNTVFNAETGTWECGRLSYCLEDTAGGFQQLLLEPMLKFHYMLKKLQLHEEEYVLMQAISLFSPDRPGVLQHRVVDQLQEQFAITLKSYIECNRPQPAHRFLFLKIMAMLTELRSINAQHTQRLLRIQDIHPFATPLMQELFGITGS
Hits are given with their value; 0 = inactive; - = no result shown. Rows were chosen to be rich in hits. Some 5.7% of all compounds tested hit in one or more screens of this group.

SMILES	DAX1 inh-1	hcDAF12 agonist	ssDAF12 agonist	AHR act	hgDAF12 agonist	DAX1 inh-2	AHR act confirm	PXR counter
Cn1c(=O)c([N+](=O)[O-])c(NCc2ccc3c(c2)OCO3)c2ccccc21	0	0	0	89	0	-	99	86
O=C(NNC(=S)Nc1ccccc1)c1cc(Br)ccc1Cl	0	6.1	0	103	0	0	91	83
O=C(NC12CC3CC(CC(C3)C1)C2)N1CCN(C(=O)c2ccco2)CC1	0	0	0	0	0	0	-	-
Cn1c(=NC(=O)C2CC2)sc2cccc(F)c21	0	0	0	100	0	0	119	23
Cc1c(CN(C)C)c2c(n1Cc1ccccc1)C(=O)c1ccc(Br)cc1-2	0	0	0	0	0	0	-	-
CCCCN(CC)Cc1c(O)ccc2c3c(c(=O)oc12)CCC3	0	0	0	0	0	0	-	-
Clc1ccc(-c2nnc(SCc3nc4ccccc4[nH]3)o2)c(Cl)c1	0	0	0	0	0	0	-	-
Cn1cc(Cc2ccc(C(=O)N3CCCCC3)cn2)c2ccccc21	0	0	0	-	0	-	-	-
Cc1cccc(N/C(N)=N/c2nc(C)cc(C)n2)c1	0	0	0	80.7	0	0	49.9	12.3
Cc1ccc(Nc2n[nH]c(C)c2[N+](=O)[O-])c(C)c1	0	0	0	132	0	0	127	15
Cc1ccc(-c2csc(C(O)c3ccc(F)c(F)c3)n2)cc1C (stereo not drawn)	0	0	0	-	0	-	-	-
CCOC(=O)C1=C(COC(=O)/C=C/c2cc(OC)c(OC)c(OC)c2)NC(=O)NC1C (stereo not drawn)	0	0	0	0	0	0	-	-
C/C=C/C(=O)OCC(=O)Nc1cc(-c2cc(C)c(C)cc2C)nn1-c1ccccc1	0	0	0	105.3	0	0	90.5	84.9
CCN1C(=O)N/C(=C/c2cc(C)n(Cc3ccccc3)c2C)C1=O	0	0	0	136	0	0	103	230
CN(C)S(=O)(=O)Oc1ccc(Cl)cc1C(=O)Nc1ccc(F)cc1F	0	0	0	81	0	0	81	191
CCOC(=O)Cn1nc(NC(=O)COc2ccc(F)cc2)cc1C	0	0	0	0	0	0	-	-
CC(C)[C@H](NC(=O)N1CC(=O)Nc2ccccc21)C(=O)N[C@H](Cc1ccccc1)C(=O)O	0	0	0	0	0	0	-	-
CCCCn1nc(C(=O)NCC(c2cccs2)N2CCOCC2)c2ccccc2c1=O (stereo not drawn)	0	0	0	0	0	0	-	-
Cn1c(-c2ccc3ccccc3n2)nc2cnccc21	0	0	0	89	0	0	119	23
Cc1ccc(OC(F)F)c(NC(=O)Nc2ccc3c(c2)OCO3)c1	0	0	0	82.0	0	0	74.8	46.8
CCn1c(-c2sc(-c3ccccc3)nc2C)n[nH]c1=S	0	0	0	81	0	0	119	19
CC1CCc2c(C(=O)Nc3nccs3)csc2C1 (stereo not drawn)	0	0	0	0	0	0	-	-
CCOc1ccc(-c2cc(C)n3nc(C(N)=O)cc3n2)cc1	0	0	0	79	0	0	68	-
Cn1nc(C(=O)NCCOc2ccccc2)c2ccccc2c1=O	0	0	0	0	0	0	-	-
Cc1nc(C)c(-c2csc(Nc3ccc(N)cc3)n2)s1	0	0	0	126.5	0	0	0	19.2
SMILES	DAX1 inh-1	hcDAF12 agonist	ssDAF12 agonist	AHR act	hgDAF12 agonist	DAX1 inh-2	AHR act confirm	PXR counter
COc1ccc(OC)c(S(=O)(=O)Nc2cccc3ccccc23)c1	0	0	0	0	0	-	-	-
CCS(=O)(=O)c1ccc(N=Nc2ccc(O)c3ncccc23)c(OC)c1	0	0	0	-	0	0	-	-
COc1ccccc1C(=O)NNC(=O)c1ccccc1[N+](=O)[O-]	0	0	0	0	0	0	-	-
O=C(Nc1ccc2c(c1)OCO2)c1ccc(S(=O)(=O)NCC2CCCO2)cc1 (stereo not drawn)	0	0	0	84.4	0	0	0	20.9
Cc1ccccc1-n1c(C)c(C#N)c(=O)c(-[n+]2ccccc2)c1[S-]	0	0	0	0	0	0	-	-
O=C(O)CNC(=O)c1ccccc1NC(=O)c1ccco1	0	0	0	0	0	0	-	-
Cc1ccc(COC(=O)c2cc(S(=O)(=O)N3CCOCC3)ccc2C)cc1	0	0	0	0	0	0	-	-
Cc1[nH]c2ccccc2c1C(=O)/C=C/c1ccccc1	0	0	0	166	0	0	140	200
Clc1cccc2c1CCN(Cc1nc(-c3cnccn3)no1)C2	0	0	0	0	0	0	-	-
CC1(c2nnc(Cc3ccccc3)o2)CC(c2ccccc2[N+](=O)[O-])=NO1 (stereo not drawn)	-	-	-	0	-	0	-	-
CC(C)c1ccc(S(=O)(=O)N2CCC(C(=O)N3CCC3)CC2)cc1	0	0	0	0	0	0	-	-
COc1ccc(-c2cc(C(=O)N3CCN(S(=O)(=O)c4ccc(C)cc4)CC3)[nH]n2)cc1	0	0	0	111.3	0	0	0	13.4
COCCCNC(=O)c1cccc2c(-c3ccnn3C)coc12	0	0	0	-	0	-	-	-
S=C(NCc1ccc2[nH]c3c(c2c1)CCCC3)Nc1ccccc1	0	0	0	112	0	0	71	36
CCOc1ccc2c(c1)c(N=O)c(O)n2C	0	0	0	94	0	0	62	10
CCCN1C2CCCC1CC(NC(=O)c1ccccc1OC)C2 (stereo not drawn)	0	0	0	0	0	0	-	-
Nc1cc(OC(=O)c2ccc(F)cc2)nn1S(=O)(=O)c1ccccc1	0	0	0	0	0	0	-	-
Cc1sc(N/N=C/c2ccco2)nc1-c1ccccc1	0	0	1.4	170	0	0	80	31
C(=N\Nc1nc2ccccc2[nH]1)/c1ccncc1	0	0	0	107.8	0	0	114.3	10.8
Cc1ccc(C(=O)N/N=C\c2ccc3c(c2)OCO3)cn1	0	0	0	0	0	0	-	-
O=[N+]([O-])c1cccc(COc2ncnc3cc([N+](=O)[O-])ccc23)c1	0	0	0	0	0	0	-	-
Cn1cc(/C=C2\SC(=O)N(c3ccccc3)C2=O)c2ccccc21	0	0	0	99	0	0	69	20
Cc1ccc(C)c(S(=O)(=O)N2CCN(C(=O)c3cccnc3)CC2)c1	0	0	0	0	0	0	-	-
Cc1cccc(NC(=O)CSc2nncn2-c2ccccn2)c1	0	0	0	0	0	0	-	-
